Screening data as filed in PubChem BioAssay.
Sampled rows, rich in hits. Any-hit rate of the full collection: about 0.5%.
Tat transport: E. coli Tat transport inhibition; E. coli MC4100 TorA-mCherry Tat export, fluorescence; inhibition, % at 10 µM; 340,000 tested, 0.036% active;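 active means mean replicate inhibition at least 50% and at least half of replicates individually reaching 50%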;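 further: exported cargo escapes ClpAP degradation while cytoplasmic cargo is degraded and loses fluorescence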
E coli growth-1: bacterial growth inhibition, counter-screen for AddAB inhibitors; 330,000 tested, 0.27% active; E. coli V3065 growth, OD600 absorbance, 18 h; inhibition, % at 11.9 µM;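 active means inhibition above the campaign's mean inhibition across all tested compounds plus 3 SD, cut at about 9.9% in these data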;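 further: uninfected addAB+ strain grown without phage in ampicillin broth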
E coli growth-2: inhibitors of Escherichia coli growth; 330,000 tested, 0.21% active; OD600, 23 h; hits give low values; OD600 absorbance (concentration not given with the values);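 active means OD600 absorbance below the run mean of sample wells minus 3.6 SD, in any replicate, cut at about 0.56 in these data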
phage Ecoli inh: E. coli growth loss with phage present; growth absorbance; inhibition, % at 11.9 µM; 360,000 tested, 0.26% active; AID 651602; in the data active means inhibition above about 11%
AddAB inh: less growth of phage-infected E. coli with AddAB; E. coli expressing H. pylori AddAB, absorbance growth; inhibition, % at 11.9 µM; 330,000 tested, 0.29% active; AID 435030; in the data active means inhibition above about 12%
AddAB conf: confirmation screen: growth loss of phage-infected E. coli expressing H. pylori AddAB. shares compounds with AddAB inh. E. coli V3065 expressing H. pylori AddAB, T4 phage, OD; T4 phage with gene 2 nonsense mutations. inhibition, % at 11.9 µM. 880 tested, 64% active;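 active means mean inhibition above a set limit taken from the earlier primary screen, cut at about 13% in these data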;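 further: higher means less bacterial growth since AddAB block lets phage replicate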
RecBCD counter: counter-screen: growth loss of RecBCD+ E. coli with mutant T4 phage | 880 tested, 73% active | E. coli V66 + mutant T4 phage, OD growth | AID 488955 | inhibition, % at 11.9 µM | shares compounds with AddAB inh;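 active means mean inhibition above the mean of solvent-only control wells plus 3 SD, cut at about 4% in these data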;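 further: optical density read after an 18 h incubation at 37 °C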
Bact viability: reduces bacterial viability, AddAB inhibitor counter-screen. shares compounds with AddAB inh. absorbance (AddAB counterscreen). inhibition, % at 11.9 µM. 880 tested, 35% active; in the data active means inhibition above about 25%
Each line names hits and unclear results; the compound was inactive in the other large screens (follow-up assays come after a bar, where shown); ! = not confirmed by another sample.

[N-]=[N+]=NCC(c1ccccc1)N1CCN(Cc2ccccc2)CCC1=O (stereo unspecified)	none (no result: Tat transport, E coli growth-1, phage Ecoli inh, AddAB inh)
O=C(Nc1nc(-c2cccs2)c(C(=O)C(F)(F)F)s1)c1ccco1	E coli growth-1 96, AddAB inh 99 | AddAB conf inactive | RecBCD counter inactive | Bact viability inactive
C[n+]1ccc(/C=C/c2ccccc2O)c2ccccc21	none
C=CCn1c(Sc2ncc([N+](=O)[O-])s2)n[nH]c1=O	E coli growth-2 0.45, AddAB inh 17 | AddAB conf 99 | RecBCD counter 12 | Bact viability inactive
O=C(c1ccc([N+](=O)[O-])o1)N1CCOCC1	E coli growth-1 11, AddAB inh 17 | AddAB conf 64 | RecBCD counter 8.5 | Bact viability inactive
C[C@H]1c2cccc(O)c2C(O)=C2C(=O)[C@]3(O)C(O)=C(C(N)=O)C(=O)[C@@H](N(C)C)C3[C@@H](O)C21 (stereo partly specified)	Tat transport 146, E coli growth-1 100, phage Ecoli inh 101, AddAB inh 99 (no result: E coli growth-2) | AddAB conf 99 | RecBCD counter 98 | Bact viability 100
CCn1cc(C(=O)Nc2ccccc2)c(=O)c2ccc(C)nc21	none (no result: Tat transport, phage Ecoli inh)
Cc1cc(C)nc(NS(=O)(=O)c2ccc(NC(=O)Cn3c(=O)oc4ccccc43)cc2)n1	none
Oc1ccc(Cl)cc1CNCc1ccc(Cl)cc1	none
OC(c1ccc(F)cc1)c1ncc(-c2ccc(Oc3ccccc3)cc2)[nH]1 (stereo unspecified)	none (no result: Tat transport, E coli growth-1, E coli growth-2, AddAB inh)
COCC1CCN(Cc2nc(COc3ccccc3)no2)C1 (stereo unspecified)	E coli growth-1 33, AddAB inh 32 | AddAB conf inactive | RecBCD counter inactive | Bact viability inactive
CC(Oc1ccccc1)c1nnn(Cc2ccccc2)c1-c1c(C(C)Oc2ccccc2)nnn1Cc1ccccc1 (stereo unspecified)	none (no result: Tat transport, E coli growth-1, phage Ecoli inh, AddAB inh)
CC(=NNc1nc2ccc(Cl)cc2o1)c1ccccc1	none (no result: Tat transport, E coli growth-1, phage Ecoli inh, AddAB inh)
Cc1cc(-c2n[nH]c(=S)n2N=C/C(Br)=C/c2ccccc2)n[nH]1	E coli growth-2 0.0585 (no result: Tat transport, E coli growth-1, phage Ecoli inh, AddAB inh)
Cc1ccc2ccc(C(Nc3ccccc3)c3ccc(C(C)C)cc3)c(O)c2n1 (stereo unspecified)	none (no result: Tat transport, E coli growth-1, E coli growth-2, AddAB inh)
Cc1ccc2c(c1)C1C(CO2)C(c2ccccc2)[C@]2(C)C(=O)Nc3cc(Cl)ccc3C(=O)N12 (stereo partly specified)	none (no result: Tat transport, E coli growth-1, phage Ecoli inh, AddAB inh)
O=C(Nc1ccccc1N1CCCC1)c1ccc([N+](=O)[O-])o1	AddAB inh 14 | AddAB conf 23 | RecBCD counter inactive | Bact viability inactive
O=C(NNc1ccccc1)c1ccccc1	none (no result: E coli growth-1, AddAB inh)
O=c1c2ccccc2[nH]c2ccccc12	AddAB inh 14 | AddAB conf inactive | RecBCD counter 4.8 | Bact viability inactive
Nc1nc(F)nc2c1ncn2C1OC(CO)C(O)C1O (stereo unspecified)	E coli growth-2 0.454! (no result: Tat transport, E coli growth-1, phage Ecoli inh, AddAB inh)
CCN1CC2C3C(=O)N(C)C(=O)C3[C@](Cc3ccccc3)(C1=O)N2C(=O)c1ccc(Cl)c(Cl)c1 (stereo partly specified)	none (no result: Tat transport, E coli growth-1, phage Ecoli inh, AddAB inh)
O=C(Nc1cccc(NC(=O)c2ccccc2Cl)c1)c1ccc([N+](=O)[O-])o1	E coli growth-1 11, AddAB inh 13 (no result: E coli growth-2) | AddAB conf 84 | RecBCD counter 5.5 | Bact viability inactive
O=C1c2ccccc2C(=O)c2c(Nc3ccc(CCO)cc3)ccc(O)c21	none (no result: E coli growth-2)
CCCC(=O)NC(c1ccccc1OC)c1ccc2cccnc2c1O (stereo unspecified)	E coli growth-1 31, AddAB inh 34 (no result: phage Ecoli inh) | AddAB conf 30 | RecBCD counter 26 | Bact viability inactive
Cc1ccc(Nc2c(-c3ccccn3)nc3ccc(C)cn23)cc1	E coli growth-2 0.459
O=C(Nc1cccnc1)c1ccco1	none
O=C1NCCCc2c1oc1ccc(O)cc21	E coli growth-1 98, AddAB inh 100 | AddAB conf inactive | RecBCD counter inactive | Bact viability inactive
CCCC(=O)NC(c1ccc(C)cc1)c1ccc2cccnc2c1O (stereo unspecified)	E coli growth-1 34, AddAB inh 24 (no result: E coli growth-2, phage Ecoli inh) | AddAB conf 28 | RecBCD counter 26 | Bact viability inactive
Cc1ccc(Cn2c(C)c3cnn(CC(=O)NC4CCCC4)c(=O)c3c2C)cc1	E coli growth-1 86, AddAB inh 99 | AddAB conf inactive | RecBCD counter inactive | Bact viability inactive
COc1cccc(/C=N/Nc2ccnc(=O)[nH]2)c1O	E coli growth-1 12.7 (no result: E coli growth-2)
CCOC(=O)C(=NNc1ccccc1Cl)N(C)C1CCS(=O)(=O)C1 (stereo unspecified)	none (no result: Tat transport, E coli growth-1, phage Ecoli inh, AddAB inh)
COc1ccc(-c2nc(Cn3c(SCc4cccc(F)c4)nc4ccncc43)c(C)o2)cc1OC	E coli growth-1 83, AddAB inh 96 | AddAB conf inactive | RecBCD counter inactive | Bact viability inactive
CC(NC(=O)c1nc[nH]c1C(=O)NC(CCCCNC(=O)OC(C)(C)C)C(=O)OC(C)(C)C)C(=O)OC(C)(C)C (stereo unspecified)	none (no result: Tat transport, E coli growth-1, phage Ecoli inh, AddAB inh)
CCOC(=O)[C@@H]1[C@H]2COc3cc(OC)ccc3[C@@H]2N2C(=O)N(c3ccc(C(F)(F)F)cc3)C(=O)[C@@]12C	none (no result: E coli growth-2)
CCCCCCCCn1ccc(=N)cc1	E coli growth-1 10, AddAB inh 13 | AddAB conf inactive | RecBCD counter inactive | Bact viability inactive
CCCCCCCCCCCCCCCCn1cc[n+](CC(C)=O)c1	E coli growth-2 0.064 (no result: E coli growth-1, phage Ecoli inh, AddAB inh)
Cc1cccc(C(=O)NC2c3ccccc3CC2O)n1 (stereo unspecified)	none (no result: Tat transport, E coli growth-1, phage Ecoli inh, AddAB inh)
CC(=O)NC(c1ccco1)c1ccc2cccnc2c1O (stereo unspecified)	none (no result: E coli growth-2, phage Ecoli inh)
COc1ccc(/C=N/N2CCOCC2)cc1O	none (no result: E coli growth-2)
CN1CCN(C(=O)C2=C[C@@H](c3ccccc3)C[C@@H](OCc3ccc(CO)cc3)O2)CC1	none (no result: E coli growth-2)
CCN1/C(=C/c2ccc3cccc(C)c3[n+]2CC)Sc2ccccc21	E coli growth-2 0.456
CCn1c(C)nc2cc(C(=O)N/N=C/c3ccc(O)c(O)c3O)ccc21	phage Ecoli inh 21.1 (no result: E coli growth-1, E coli growth-2, AddAB inh)
CCc1nnc(NS(=O)(=O)c2ccc(N/C=C\C(=O)c3ccc(C)cc3)cc2)s1	E coli growth-1 13, AddAB inh 20 | AddAB conf inactive | RecBCD counter inactive | Bact viability inactive
COc1cc(NS(=O)(=O)c2ccc(NC(=O)c3ccco3)cc2)nc(OC)n1	AddAB inh 63 | AddAB conf inactive | RecBCD counter inactive | Bact viability inactive
Cc1nnc(SCC2=C(C(=O)O)N3C(=O)C(NC(=O)COc4ccc(F)cc4)C3SC2)s1 (stereo unspecified)	E coli growth-2 0.55
O=C(NCc1ccccc1Cl)C1CCN(S(=O)(=O)N2CCCCCC2)CC1	none
N=C(N)SCc1cn(-c2ccccc2)nc1-c1ccc(Br)cc1	E coli growth-2 0.069 (no result: E coli growth-1, AddAB inh)
COc1ccccc1C(NC(C)=O)c1cc(Cl)c2cccnc2c1O (stereo unspecified)	none
CCC[C@@H](CN1CCC[C@H]1CN1C(N)=NC[C@@H]1Cc1ccccc1)N1C[C@@H]([C@H](C)CC)N(CCCC2CCCC2)C1=N	Tat transport 96, E coli growth-1 22, AddAB inh 26 (no result: E coli growth-2, phage Ecoli inh) | AddAB conf 14 | RecBCD counter 13 | Bact viability inactive
CC(NC(=O)c1nc[nH]c1C(=O)NCc1ccccc1)c1ccccc1 (stereo unspecified)	none (no result: Tat transport, E coli growth-1, phage Ecoli inh, AddAB inh)
CCCCCCCCCCn1ccc(=N)cc1	E coli growth-2 0.45, AddAB inh 14 | AddAB conf inactive | RecBCD counter 4.3 | Bact viability inactive
